Laboratory results published in PubChem BioAssay (NCATS).
Inconclusive results are not listed. Activity calls are given as the source filed them. Unless noted, calls come from the whole dose curve; as a rule, active = well fitted inhibition curve with a large enough effect; inconclusive = small, poorly fitted or top-dose-only effect; inactive = no such curve, though single readings can be large or run the other way.

Key:
[1] = target: Cytochrome P450 1A2 (Homo sapiens) (UniProt P05177); assay: p450-cyp1a2 (AID 410; calls by dose curve)
Sequence of Cytochrome P450 1A2 (Homo sapiens) (P05177 whole entry, looked up): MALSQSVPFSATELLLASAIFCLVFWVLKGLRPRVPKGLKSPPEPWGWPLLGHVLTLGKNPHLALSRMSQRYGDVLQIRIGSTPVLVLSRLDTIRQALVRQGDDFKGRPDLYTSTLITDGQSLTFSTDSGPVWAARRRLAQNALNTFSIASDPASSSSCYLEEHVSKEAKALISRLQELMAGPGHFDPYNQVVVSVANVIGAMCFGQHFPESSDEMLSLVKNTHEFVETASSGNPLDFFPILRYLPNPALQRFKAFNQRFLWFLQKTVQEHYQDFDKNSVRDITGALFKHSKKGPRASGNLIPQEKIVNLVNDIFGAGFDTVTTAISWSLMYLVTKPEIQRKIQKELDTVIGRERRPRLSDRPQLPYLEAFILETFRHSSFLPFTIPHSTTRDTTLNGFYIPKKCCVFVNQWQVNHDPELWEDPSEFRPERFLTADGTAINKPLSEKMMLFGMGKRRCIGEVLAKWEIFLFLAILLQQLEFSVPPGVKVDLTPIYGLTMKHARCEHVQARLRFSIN
In short: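 Read-out is luminescence from luciferin produced by CYP1A2 demethylation of Luciferin-ME (100uM, at Km). Detection reagent stopped the 60 min NADPH-dependent reaction; signals were normalized to 57 uM furafylline.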

[2] = target: Glucocorticoid receptor (Homo sapiens) (UniProt P04150); assay: GR-EFC Redistribution (AID 451; calls by dose curve; note: potency is the fitted concentration of half-maximal effect); conditions: CHO-K1 GR-EFC translocation, beta-gal luminescence, 2 h
Sequence of Glucocorticoid receptor (Homo sapiens) (P04150 whole entry, looked up, the tested form may be a part): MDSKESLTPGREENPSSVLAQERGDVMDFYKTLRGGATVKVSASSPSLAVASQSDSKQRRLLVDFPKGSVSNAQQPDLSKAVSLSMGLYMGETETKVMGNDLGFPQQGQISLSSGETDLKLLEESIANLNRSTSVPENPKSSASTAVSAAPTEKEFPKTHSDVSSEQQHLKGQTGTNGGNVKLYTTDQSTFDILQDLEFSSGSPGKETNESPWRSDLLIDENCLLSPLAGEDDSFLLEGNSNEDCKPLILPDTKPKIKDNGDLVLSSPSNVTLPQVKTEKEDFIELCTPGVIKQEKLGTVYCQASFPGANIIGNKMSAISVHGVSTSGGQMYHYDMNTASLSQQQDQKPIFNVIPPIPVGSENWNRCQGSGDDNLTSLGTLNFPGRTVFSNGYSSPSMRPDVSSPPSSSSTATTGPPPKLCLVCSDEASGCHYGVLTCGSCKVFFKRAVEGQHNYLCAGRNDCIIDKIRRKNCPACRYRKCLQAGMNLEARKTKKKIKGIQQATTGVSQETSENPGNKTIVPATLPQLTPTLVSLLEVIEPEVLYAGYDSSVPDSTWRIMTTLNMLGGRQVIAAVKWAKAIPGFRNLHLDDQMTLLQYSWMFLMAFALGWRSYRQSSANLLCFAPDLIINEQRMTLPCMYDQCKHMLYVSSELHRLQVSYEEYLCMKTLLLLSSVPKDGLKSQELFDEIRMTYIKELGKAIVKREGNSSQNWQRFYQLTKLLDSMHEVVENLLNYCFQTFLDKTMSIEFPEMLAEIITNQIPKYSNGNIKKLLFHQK
In short: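 CHO-K1 cells expressing nuclear EA and GR-ED fragments of b-gal; compounds titrated up to 46 uM final, 2 h at 37 C. GR nuclear translocation read as complemented b-gal luminescence after 1 h RT detection.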

[3] = target: Cytochrome P450 2C9 (Homo sapiens) (UniProt P11712); assay: qHTS Assay for Inhibitors and Substrates of Cytochrome P450 2C9 (AID 883); note: nearly all actives have a fitted effect of over 60% in size
Sequence of Cytochrome P450 2C9 (Homo sapiens) (P11712 whole entry, looked up): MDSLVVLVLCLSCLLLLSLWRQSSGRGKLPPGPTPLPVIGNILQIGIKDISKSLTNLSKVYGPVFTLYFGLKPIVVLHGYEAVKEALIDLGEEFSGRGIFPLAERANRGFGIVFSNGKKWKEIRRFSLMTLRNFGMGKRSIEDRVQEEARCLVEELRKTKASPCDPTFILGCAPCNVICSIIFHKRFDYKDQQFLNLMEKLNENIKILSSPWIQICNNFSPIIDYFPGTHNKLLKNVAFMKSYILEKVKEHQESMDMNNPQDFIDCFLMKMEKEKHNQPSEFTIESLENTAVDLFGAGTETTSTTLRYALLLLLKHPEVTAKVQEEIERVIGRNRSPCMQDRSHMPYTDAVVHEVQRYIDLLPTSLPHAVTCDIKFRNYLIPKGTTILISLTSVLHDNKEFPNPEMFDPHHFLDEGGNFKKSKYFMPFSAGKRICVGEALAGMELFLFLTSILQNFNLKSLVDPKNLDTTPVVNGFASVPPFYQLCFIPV
In short: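 Signal: luciferase luminescence reporting luciferin produced by CYP2C9. Conditions: 10nM enzyme, Luciferin-H 100uM at KM, 25mM KPO4, 37C, 60 min NADPH-driven reaction. Reference: 57uM sulphaphenazole as 100% inhibition.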

[4] = target: Cytochrome P450 2D6 (Homo sapiens) (UniProt P10635); assay: qHTS Assay for Inhibitors and Substrates of Cytochrome P450 2D6 (AID 891);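 note: luciferin methyl ether substrate demethylated by CYP2D6 with NADPH regeneration; nearly all actives have a fitted effect of over 60% in size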
Sequence of Cytochrome P450 2D6 (Homo sapiens) (P10635 whole entry, looked up): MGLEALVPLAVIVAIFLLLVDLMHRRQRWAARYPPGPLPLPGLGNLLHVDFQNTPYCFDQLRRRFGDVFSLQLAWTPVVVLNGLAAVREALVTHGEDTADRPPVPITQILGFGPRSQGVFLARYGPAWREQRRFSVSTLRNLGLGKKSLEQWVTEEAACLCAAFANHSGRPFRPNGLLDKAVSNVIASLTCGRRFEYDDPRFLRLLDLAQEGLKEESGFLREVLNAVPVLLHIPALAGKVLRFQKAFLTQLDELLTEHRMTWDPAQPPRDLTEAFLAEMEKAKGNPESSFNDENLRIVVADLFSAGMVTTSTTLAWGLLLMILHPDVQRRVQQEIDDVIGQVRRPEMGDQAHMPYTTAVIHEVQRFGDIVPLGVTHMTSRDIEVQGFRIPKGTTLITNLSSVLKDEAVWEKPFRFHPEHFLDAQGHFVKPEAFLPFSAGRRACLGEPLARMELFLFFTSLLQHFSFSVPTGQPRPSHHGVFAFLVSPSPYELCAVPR
In short: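 Luminescent read-out of luciferin formed by 5 nM human CYP2D6 demethylating 30 uM Luciferin-ME EGE (Km level) over 60 min at room temperature after NADPH regeneration addition. Data normalized to full inhibition by 1.43 uM quinidine.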

[5] = target: Cytochrome P450 2C19 (Homo sapiens) (UniProt P33261); assay: qHTS Assay for Inhibitors and Substrates of Cytochrome P450 2C19 (AID 899); note: nearly all actives have a fitted effect of over 60% in size
Sequence of Cytochrome P450 2C19 (Homo sapiens) (P33261 whole entry, looked up): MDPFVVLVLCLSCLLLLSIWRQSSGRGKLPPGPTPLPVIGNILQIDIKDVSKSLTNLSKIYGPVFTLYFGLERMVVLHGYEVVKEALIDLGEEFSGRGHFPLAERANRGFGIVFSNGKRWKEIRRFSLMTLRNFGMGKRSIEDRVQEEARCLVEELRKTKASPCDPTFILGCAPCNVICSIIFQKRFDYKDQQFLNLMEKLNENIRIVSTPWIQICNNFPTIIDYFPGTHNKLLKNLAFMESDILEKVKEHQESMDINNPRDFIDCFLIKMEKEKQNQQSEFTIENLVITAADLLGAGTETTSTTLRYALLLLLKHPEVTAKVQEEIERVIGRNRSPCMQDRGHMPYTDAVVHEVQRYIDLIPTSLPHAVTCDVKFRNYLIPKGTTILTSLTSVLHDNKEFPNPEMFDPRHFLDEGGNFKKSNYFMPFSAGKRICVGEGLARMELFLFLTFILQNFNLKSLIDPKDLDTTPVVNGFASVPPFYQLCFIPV
In short: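 Signal comes from luciferase acting on luciferin released by CYP2C19-mediated hydroxylation of Luciferin-H EGE, 10uM (KM). Assay mix: 5nM enzyme, 50mM KPO4; 60 min at 37C with NADPH regeneration. Data normalized against 57uM ketoconazole.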

[6] = target: Mitogen-activated protein kinase 10 (Mus musculus) (UniProt Q61831); assay: JNK3 AlphaScreen Assay (AID 530; active = well fitted curve in either direction with a large enough effect, not every such curve was filed as active;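 note: kinase came from lysate of stimulated human HepG2 cells; signal reports phosphorylation of biotinylated GST-cJun 1-79 at Ser73 with 10 µM ATP; series mostly up to about 57 µM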)
In short: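 HepG2 lysate (IL-1b/TNFa pre-activated) + biotin-GST-cJun 1-79 + anti-pSer73 cJun; cpd titration, 15 min RT; ATP 10 uM start; Tris pH 7.6, MgCl2, DTT, vanadate; beads in EDTA buffer; AlphaScreen.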

[7] = target: 3',5'-cyclic-AMP phosphodiesterase 4B (Homo sapiens) (UniProt Q07343); assay: qHTS Assay for Inhibitors of PDE-IV (AID 607; active = well fitted activation curve with a large enough effect in the main read-out, with a control signal flat, not every such curve was filed as active)
Sequence of 3',5'-cyclic-AMP phosphodiesterase 4B (Homo sapiens) (Q07343 whole entry, looked up): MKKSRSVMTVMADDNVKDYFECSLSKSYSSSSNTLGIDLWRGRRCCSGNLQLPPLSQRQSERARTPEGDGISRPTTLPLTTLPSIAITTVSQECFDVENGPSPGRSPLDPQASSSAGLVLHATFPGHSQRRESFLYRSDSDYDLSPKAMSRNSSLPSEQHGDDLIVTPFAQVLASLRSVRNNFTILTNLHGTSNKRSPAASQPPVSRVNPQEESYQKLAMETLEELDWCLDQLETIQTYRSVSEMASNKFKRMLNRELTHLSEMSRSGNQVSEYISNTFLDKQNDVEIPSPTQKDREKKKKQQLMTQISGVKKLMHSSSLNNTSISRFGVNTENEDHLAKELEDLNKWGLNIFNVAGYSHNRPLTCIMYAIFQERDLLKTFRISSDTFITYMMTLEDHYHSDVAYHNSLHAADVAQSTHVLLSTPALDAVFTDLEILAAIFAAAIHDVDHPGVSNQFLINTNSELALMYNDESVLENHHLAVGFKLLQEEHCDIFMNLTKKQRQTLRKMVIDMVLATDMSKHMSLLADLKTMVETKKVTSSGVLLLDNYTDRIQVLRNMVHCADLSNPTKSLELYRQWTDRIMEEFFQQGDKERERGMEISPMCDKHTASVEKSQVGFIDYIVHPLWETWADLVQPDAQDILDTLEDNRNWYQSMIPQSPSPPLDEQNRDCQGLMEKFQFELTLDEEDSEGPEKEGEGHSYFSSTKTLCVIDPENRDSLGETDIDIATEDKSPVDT
In short: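 ACTOne HEK293 cells carry a modified cAMP-gated CNG channel and express endogenous PDE4; plated 1000 cells/well, compounds up to 22.9 uM final. Membrane-potential dye fluorescence (ex 535/em 590) was read; parental cells received 10 uM forskolin + 100 uM RO 20-1724.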

Measured: Potency

CC(C)[C@@H](CC(=O)N[C@@H]1CCCC[C@H]1C(=O)N[C@H](CC(=O)N[C@@H](CCC(=O)O)CC(=O)O)Cc1c[nH]c2ccccc12)NC(=O)C[C@H](Cc1ccccc1)NC(=O)[C@@H]1CCCC[C@H]1N
inactive: [1] | [2] > 46 µM | [3] | [4] | [5]

CC(C)C[C@@H](CC(=O)N[C@@H](CCC(=O)O)CC(=O)O)NC(=O)[C@@H]1CNCC[C@H]1NC(=O)C[C@H](CCCN)NC(=O)C[C@H](CO)NC(=O)[C@@H]1CNCC[C@H]1N
inactive: [1] | [2] > 46 µM | [6] | [4]

CC(C)C[C@@H](CC(=O)N[C@@H](CCC(=O)O)CC(=O)O)NC(=O)[C@@H]1CCCC[C@H]1NC(=O)C[C@@H](NC(=O)C[C@H](CO)NC(=O)[C@@H]1CCCC[C@H]1N)C(C)C
inactive: [1] | [2] > 46 µM | [6] | [7] | [4] | [5]

CCC/C=C(\CCC)C(NC(=O)Oc1ccc(F)cc1)c1ccc(C(=O)OC)cc1 (stereo not drawn)
inactive: [1] | [6]

CC(C)C[C@@H](CC(=O)N[C@H](CC(=O)N[C@@H]1CCCC[C@H]1C(=O)N[C@H](CC(=O)N[C@@H](CCC(=O)O)CC(=O)O)CC(C)C)C(C)C)NC(=O)[C@@H]1CNCC[C@H]1N
inactive: [1] | [2] > 46 µM | [7] | [3] | [4]

CC(C)C[C@@H](CC(=O)N[C@@H](CCC(=O)O)CC(=O)O)NC(=O)[C@@H]1CCCC[C@H]1NC(=O)C[C@H](CCCN)NC(=O)C[C@H](Cc1c[nH]c2ccccc12)NC(=O)[C@@H]1CNCC[C@H]1N
inactive: [1] | [2] > 46 µM | [6] | [3] | [4] | [5]
